This is a sample that favours compounds with a hit; in the whole collection about 1.6% have one here.
KCNQ2 pot = potentiators of rat KCNQ2 potassium channel; Potassium voltage-gated channel subfamily KQT member 2 (Rattus norvegicus), O88943; CHO-K1 KCNQ2, FluxOR thallium flux fluorescence; hits give high values; B-score at 10 µM; 310,000 compounds, 0.54% hits; AID 2239, 2010;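 active = fluorescence ratio B-score at least 3 SD of library B-scores, with initial fluorescence B-score within 3 of them, cut at about 5.3 in these data; same plate scores as AID 2156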;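 also: B-score of peak minus minimum over baseline fluorescence ratio after K+ and Tl+ stimulus; positive B-score means potentiation of KCNQ2 with more thallium influx and brighter signal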
KCNQ2 block = rat KCNQ2 potassium channel inhibitors, primary screen, cell-based, CHO-K1, FluxOR thallium flux, B-score. Potassium voltage-gated channel subfamily KQT member 2 (Rattus norvegicus), O88943. 20 min; hits give low values. B-score at 10 µM. 310,000 compounds, 1.1% hits;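 active = fluorescence ratio B-score at most minus 3 library SDs, with starting brightness B-score within 2 library SDs, cut at about -5.5 in these data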
* hit, by the source's call; i = inactive; / = not tested or not shown.

SMILES	KCNQ2 pot	KCNQ2 block
Cc1cccc(CN2CCCC(C(=O)N3CCCCC3)C2)c1 (configuration not stated)	0.16	i
CC(=O)N1c2ccc3ccccc3c2C(C)CC12CCCCC2 (configuration not stated)	-6.6	-6.6*
O=C(Nc1ccc(OC(F)F)cc1)c1cc(S(=O)(=O)N2CCOCC2)ccc1F	/	i
CN(C)CC/C=C1/c2ccccc2Sc2c(O)cc(Cl)cc21	/	i
CS(=O)(=O)c1ccc(Cl)c(NC(=O)c2cc(S(=O)(=O)N3CCOCC3)ccc2N2CCCC2)c1	0.25	i
O=C1CC(c2ccc(O)c(O)c2)Oc2cc(O)cc(O)c21 (configuration not stated)	0.26	i
CN(C)S(=O)(=O)c1cccc(NC(=S)Nc2cc(Cl)cc(Cl)c2)c1	1	i
Cc1ccc(C)c(N(C(=O)c2snc(C(N)=O)c2N)C(C(=O)NCC2CCCO2)c2ccc(C)o2)c1 (configuration not stated)	/	i
Cc1cc(C(=O)OC(C(=O)Nc2cccc(C(F)(F)F)c2)c2ccccc2)c(C)o1 (configuration not stated)	-5.8	-5.8*
COc1cccc(CN2CCN(C(=O)c3cc(-c4cccnc4)nc4ccc(C)cc34)CC2)c1	-7.3	-7.3*
Cc1sc2ncn(CC(=O)NCC3COc4ccccc4O3)c(=O)c2c1S(=O)(=O)N1CCCCC1 (configuration not stated)	1.3	i
CCOC(=O)C1CCN(C(=O)c2ccc(OCC(=O)Nc3cccc(C(F)(F)F)c3)cc2)CC1	-6.5	-6.5*
Cc1ccc(CN(CC(O)COc2cccc3[nH]cc(C)c23)C(C)(C)C)cc1 (configuration not stated)	-6.7	-6.7*
Oc1c(Cl)cc(CN2CCCCC2)c2cccnc12	/	i
CCOC(=O)NNC(=O)C1CCC(C)CC1 (configuration not stated)	/	i
COc1cc(-c2nnc(SC/C=C/c3ccccc3)n2N)cc(OC)c1OC	-5.9	-5.9*
Cn1c(CCN2CCN(c3ccccn3)CC2)nc2cc(NS(=O)(=O)c3ccccc3)ccc21	0.21	i
COc1c(C(=O)Nc2ccccc2N2CCOCC2)cc2ccccc2c1Br	-7.5	-7.5*
COc1cc(CNCCCN2CCOCC2)cc(Cl)c1OCC(=O)NC(C)(C)C	0.64	i
C=CCn1c(SCc2c(C)noc2C)nc2sc3c(c2c1=O)CCCCC3	-6.5	-6.5*
O=C(c1ccc(Br)cc1)N1CCC(C(=O)N2CCN(c3ccccc3)CC2)CC1	1.5	i
CSc1n[nH]c(-c2sccc2OCc2ccc(C)cc2)n1	-6.1	-6.1*
Cc1nn(CCO)c2nc(-c3cccs3)cc(C(F)(F)F)c12	5.8*	i
CC1CCN(S(=O)(=O)c2ccc3c(c2)N(C)C(=O)CC(=O)N3C)CC1	1.2	i
Cc1ccccc1-n1nc2c(c1NC(=O)/C=C\c1ccc3c(c1)OCO3)CSC2	-6.7	-6.7*
SMILES	KCNQ2 pot	KCNQ2 block
CCOc1ccc(CN(CCC#N)C(=S)NC(=O)c2ccccc2)cc1	0.91	i
O=[N+]([O-])c1c(Nc2ccccn2)cc(Cl)c2nonc12	-11	-11*
CC(C)(CO)NCc1c(OCc2ccc(Cl)cc2)ccc2ccccc12	4.6	i
O=C1/C(=C\c2ccc3ccccc3c2)CCCc2ccccc21	-6.5	-6.5*
Cc1cccc(N2CCN(C3CCCCC3NS(=O)(=O)c3ccccc3)CC2C)c1 (configuration not stated)	/	i
O=S(=O)(Nc1c(S(=O)(=O)c2ccccc2)c2nc3ccccc3nc2n1C1CCCCC1)c1ccccc1	-6.2	-6.2*
C=CCNC(=S)N1CCN(Cc2ccc3c(c2)OCO3)CC1	0.21	i
CCOC(=O)CN1N=C(c2ccc(C)cc2)CCC1=O	/	i
O=C(CNC(c1ccccc1)c1ccccc1)Nc1ccccc1-c1ccccc1	-6.3	-6.3*
COC(=O)C1CN(S(=O)(=O)c2cc(OC)ccc2OC)CCS1 (configuration not stated)	0.05	i
COc1ccccc1N1CCN(/N=C\c2sccc2C)CC1	-6.2	-6.2*
O=C1COc2ccc(C(=O)COC(=O)Cc3ccsc3)cc2N1	/	i
Cc1ccc(S(=O)(=O)Nc2cccc3cccnc23)cc1	/	i
CCCCN1C[C@H](C)[C@@H](CC(=O)NCc2ccccc2)C1=O	0.09	i
Cc1cccc(N=Cc2cc3c(cc2[N+](=O)[O-])OCO3)c1	-6.5	-6.5*
O=C(CCCc1ccccc1)N=C1SC2CS(=O)(=O)CC2N1c1ccccc1F (configuration not stated)	0.85	i
COC(=O)NNC(=O)C(C)Oc1ccc(Cl)cc1Cl (configuration not stated)	/	i
CC(=O)N(c1cccc(Cl)c1)c1nc(C)cc(C)c1C#N	/	i
CCOC(=O)C1CCN(c2ncnc3c2cnn3C)CC1	0.49	i
COc1ccccc1-c1cc(C(=O)NC2CCN(C)CC2)c2ccc(Cl)c(C)c2n1	-5.8	-5.8*
O=C(CSc1nnc(NC(=O)c2ccccc2[N+](=O)[O-])s1)NC1CCCC1	0.04	i

High-throughput results: PubChem BioAssay, Johns Hopkins Ion Channel Center
